This passage reports binding signal results from publication PMC8384837, “Expanding the binding specificity for RNA recognition by a PUF domain”.

Assay in all cases: yeast three-hybrid, YBZ-1, SC-Leu-His + 0.5 mM 3-AT, 4 days
Conditions in all cases: tags: N-Gal4 AD-HA kept; label: inside an RPR1-promoter hybrid RNA with tandem MS2 sites; ssRNA

The target in one assay is PUM1 PUF domain R3-VCQ (Homo sapiens, UniProt Q14671 828-1176, C935V;R936C). In short, it runs like this: (§1)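 The interaction score is the log change in variant frequency from input to selection. Scores were computed in log2 with a pseudocount of 1 for absent variants, using Illumina sequencing of PCR-amplified repeat regions. The input came from four days on SC-Leu and the selection from four days on SC-Leu-His + 0.5 mM 3-AT. The cells were strain YBZ-1 (LexA–MS2 coat fusion, HIS3 reporter) co-expressing Pumilio-1 PUF domain libraries and matching RNA elements from a centromeric plasmid.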
Sequence of PUM1 PUF domain R3-VCQ (Q14671 828-1176 C935V/R936C): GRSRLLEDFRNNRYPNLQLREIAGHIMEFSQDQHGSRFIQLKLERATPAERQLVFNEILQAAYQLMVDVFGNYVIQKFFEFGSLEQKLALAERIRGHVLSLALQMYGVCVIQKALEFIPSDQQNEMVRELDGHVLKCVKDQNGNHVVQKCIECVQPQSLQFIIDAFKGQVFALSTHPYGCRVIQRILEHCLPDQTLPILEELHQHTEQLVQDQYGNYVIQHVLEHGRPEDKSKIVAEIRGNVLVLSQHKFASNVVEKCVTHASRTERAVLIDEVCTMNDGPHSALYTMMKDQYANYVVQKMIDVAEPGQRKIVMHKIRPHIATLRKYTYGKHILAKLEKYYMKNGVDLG

The target of a further assay is PUM1 PUF domain R3-MCK (Homo sapiens, UniProt Q14671 828-1176, C935M;R936C;Q939K). The procedure, abridged: as §1
Sequence of PUM1 PUF domain R3-MCK (Q14671 828-1176 C935M/R936C/Q939K): as the sequence (Q14671 828-1176 C935V/R936C) above, with V108M, Q112K counted along it
Another assay has as its target PUM1 PUF domain R1-GGR (Homo sapiens, UniProt Q14671 828-1176, S863G;R864G;Q867R). In short, it runs like this:
as §1

The target in the next assay is PUM1 PUF domain R1-KTR (Homo sapiens, UniProt Q14671 828-1176, S863K;R864T;Q867R). The procedure, abridged: as §1
Sequence of PUM1 PUF domain R1-KTR (Q14671 828-1176 S863K/R864T/Q867R): as the sequence (Q14671 828-1176 C935V/R936C) above, with S36K, R37T, Q40R, V108C, C109R counted along it
The target of a further assay is PUM1 PUF domain R5-KLM (Homo sapiens, UniProt Q14671 828-1176, C1007K;R1008L;Q1011M). The procedure, abridged:
as §1

The next assay has as its target PUM1 PUF domain R5-KGI (Homo sapiens, UniProt Q14671 828-1176, C1007K;R1008G;Q1011I). In short, it runs like this:
as §1

Another assay deals with PUM1 PUF domain R5-HQD (Homo sapiens, UniProt Q14671 828-1176, C1007H;R1008Q;Q1011D). The procedure, abridged: as §1
Sequence of PUM1 PUF domain R5-HQD (Q14671 828-1176 C1007H/R1008Q/Q1011D): as the sequence (Q14671 828-1176 C935V/R936C) above, with V108C, C109R, C180H, R181Q, Q184D counted along it
For the next assay, the target named is PUM1 PUF domain R4-SPL (Homo sapiens, UniProt Q14671 828-1176, N971S;H972P;Q975L). The procedure, abridged:
as §1

For a further assay, the target named is PUM1 PUF domain R4-AQS (Homo sapiens, UniProt Q14671 828-1176, N971A;H972Q;Q975S). In short, it runs like this:
as §1

The next assay addresses PUM1 PUF domain R8-MYL (Homo sapiens, UniProt Q14671 828-1176, N1122M;Q1126L). The procedure, abridged: as §1

Sequence of PUM1 PUF domain R1-GGR (Q14671 828-1176 S863G/R864G/Q867R): as the sequence (Q14671 828-1176 C935V/R936C) above, with S36G, R37G, Q40R, V108C, C109R counted along it
Sequence of PUM1 PUF domain R5-KLM (Q14671 828-1176 C1007K/R1008L/Q1011M): as the sequence (Q14671 828-1176 C935V/R936C) above, with V108C, C109R, C180K, R181L, Q184M counted along it
Sequence of PUM1 PUF domain R4-SPL (Q14671 828-1176 N971S/H972P/Q975L): as the sequence (Q14671 828-1176 C935V/R936C) above, with V108C, C109R, N144S, H145P, Q148L counted along it
Sequence of PUM1 PUF domain R4-AQS (Q14671 828-1176 N971A/H972Q/Q975S): as the sequence (Q14671 828-1176 C935V/R936C) above, with V108C, C109R, N144A, H145Q, Q148S counted along it
Sequence of PUM1 PUF domain R8-MYL (Q14671 828-1176 N1122M/Q1126L): as the sequence (Q14671 828-1176 C935V/R936C) above, with V108C, C109R, N295M, Q299L counted along it
Sequence of PUM1 PUF domain R5-KGI (Q14671 828-1176 C1007K/R1008G/Q1011I): as the sequence (Q14671 828-1176 C935V/R936C) above, with V108C, C109R, C180K, R181G, Q184I counted along it

Turning to “GGCUAGAACUAGUGGAUCCCCCGGCGCCCGGCGGCUCGAGCCCGGGUAAGUGUAAUUAGUCUGCAUGCCGCCGGGCGCCAUGCCUGCAGGUCGACUCUAGAAAACAUG”, in the assay with PUM1 PUF domain R3-VCQ, the binding signal was 0.32 log2 enrichment (interaction score).

In the case of “GGCUAGAACUAGUGGAUCCCCCGGCGCCCGGCGGCUCGAGCCCGGGUAAGUGUAAGUAGUCUGCAUGCCGCCGGGCGCCAUGCCUGCAGGUCGACUCUAGAAAACAUG”, the binding signal with PUM1 PUF domain R3-MCK is 4.78 log2 enrichment (interaction score).

On to “GGCUAGAACUAGUGGAUCCCCCGGCGCCCGGCGGCUCGAGCCCGGGUAAGUGUAAAUUGUCUGCAUGCCGCCGGGCGCCAUGCCUGCAGGUCGACUCUAGAAAACAUG”, for which the binding signal was 1.86 log2 enrichment (interaction score) in the assay with PUM1 PUF domain R1-GGR and 4.86 log2 enrichment (interaction score) in the assay with PUM1 PUF domain R1-KTR.

Take “GGCUAGAACUAGUGGAUCCCCCGGCGCCCGGCGGCUCGAGCCCGGGUAAGUGUCAAUAGUCUGCAUGCCGCCGGGCGCCAUGCCUGCAGGUCGACUCUAGAAAACAUG”: the binding signal in the assay with PUM1 PUF domain R5-KLM is 2.69 log2 enrichment (interaction score); in the assay with PUM1 PUF domain R5-KGI, 3.97 log2 enrichment (interaction score).

As to “GGCUAGAACUAGUGGAUCCCCCGGCGCCCGGCGGCUCGAGCCCGGGUAAGUGUAAAUCGUCUGCAUGCCGCCGGGCGCCAUGCCUGCAGGUCGACUCUAGAAAACAUG”, the binding signal in the assay with PUM1 PUF domain R1-GGR was 3.41 log2 enrichment (interaction score).

For the sequence “GGCUAGAACUAGUGGAUCCCCCGGCGCCCGGCGGCUCGAGCCCGGGUAAGUGUUAAUAGUCUGCAUGCCGCCGGGCGCCAUGCCUGCAGGUCGACUCUAGAAAACAUG”, the binding signal with PUM1 PUF domain R5-HQD was 3.03 log2 enrichment (interaction score); with PUM1 PUF domain R5-KLM it was 0.44 log2 enrichment (interaction score).

As for “GGCUAGAACUAGUGGAUCCCCCGGCGCCCGGCGGCUCGAGCCCGGGUAAGUGUAUAUAGUCUGCAUGCCGCCGGGCGCCAUGCCUGCAGGUCGACUCUAGAAAACAUG”, the binding signal with PUM1 PUF domain R4-SPL was 1.39 log2 enrichment (interaction score).

Take “GGCUAGAACUAGUGGAUCCCCCGGCGCCCGGCGGCUCGAGCCCGGGUAAGUGUAAAUAGUCUGCAUGCCGCCGGGCGCCAUGCCUGCAGGUCGACUCUAGAAAACAUG”: the binding signal is 2.38 log2 enrichment (interaction score) with PUM1 PUF domain R4-SPL, 2.76 log2 enrichment (interaction score) with PUM1 PUF domain R3-VCQ and 2.27 log2 enrichment (interaction score) in the assay with PUM1 PUF domain R4-AQS.

As to “GGCUAGAACUAGUGGAUCCCCCGGCGCCCGGCGGCUCGAGCCCGGGUAAGCGUAAAUAGUCUGCAUGCCGCCGGGCGCCAUGCCUGCAGGUCGACUCUAGAAAACAUG”, the binding signal with PUM1 PUF domain R8-MYL is 2.58 log2 enrichment (interaction score).
